How the values were obtained:
Assay in all cases: log2 ratio of Biotin-Ahx-Ub-VS probe labelling (fragment/DMSO); higher = less target engagement (more negative = stronger competition), active = hit call of the paper (q ≤ 0.05, log2 ratio ≤ -1)
Settings in all cases: compound concentration: 200 uM; treatment time: 3 h
ALG13 = target: T1, ALG13 (UniProt Q9NP73)
T1 sequence (whole entry): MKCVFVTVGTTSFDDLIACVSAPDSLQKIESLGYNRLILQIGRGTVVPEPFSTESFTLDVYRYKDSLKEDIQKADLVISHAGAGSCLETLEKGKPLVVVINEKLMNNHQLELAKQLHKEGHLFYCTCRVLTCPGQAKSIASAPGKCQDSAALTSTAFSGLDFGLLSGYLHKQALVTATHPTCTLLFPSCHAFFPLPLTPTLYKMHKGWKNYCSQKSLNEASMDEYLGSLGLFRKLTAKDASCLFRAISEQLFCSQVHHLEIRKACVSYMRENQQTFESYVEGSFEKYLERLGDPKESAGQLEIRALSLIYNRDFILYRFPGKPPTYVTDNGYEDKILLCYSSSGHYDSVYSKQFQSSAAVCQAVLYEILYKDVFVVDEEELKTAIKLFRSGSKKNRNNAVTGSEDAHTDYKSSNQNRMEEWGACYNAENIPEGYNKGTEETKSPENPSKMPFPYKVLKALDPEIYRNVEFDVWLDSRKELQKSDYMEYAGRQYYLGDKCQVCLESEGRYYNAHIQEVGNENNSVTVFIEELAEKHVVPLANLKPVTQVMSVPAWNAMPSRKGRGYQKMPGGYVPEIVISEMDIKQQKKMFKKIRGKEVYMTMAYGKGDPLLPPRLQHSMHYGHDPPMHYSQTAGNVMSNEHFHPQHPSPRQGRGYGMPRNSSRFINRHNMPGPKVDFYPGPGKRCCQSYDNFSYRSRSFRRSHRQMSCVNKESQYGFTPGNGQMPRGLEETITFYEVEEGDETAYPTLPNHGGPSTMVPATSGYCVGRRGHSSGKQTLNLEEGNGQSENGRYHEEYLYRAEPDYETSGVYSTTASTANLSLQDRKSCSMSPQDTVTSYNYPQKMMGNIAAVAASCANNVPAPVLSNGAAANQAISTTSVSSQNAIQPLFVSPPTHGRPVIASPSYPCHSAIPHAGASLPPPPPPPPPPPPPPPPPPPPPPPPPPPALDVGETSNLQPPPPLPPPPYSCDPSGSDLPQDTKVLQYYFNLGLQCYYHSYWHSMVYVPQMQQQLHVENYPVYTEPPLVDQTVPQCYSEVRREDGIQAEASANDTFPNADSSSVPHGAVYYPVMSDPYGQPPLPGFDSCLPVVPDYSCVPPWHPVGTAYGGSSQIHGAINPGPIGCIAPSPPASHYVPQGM
Outline: (§1)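 HEK293T lysate, 495 µg per sample in Tris/CHAPS/IGEPAL buffer with protease inhibitors, was treated in triplicate with fragment at 200 µM or vehicle for 3 h and then with Biotin-Ahx-Ub-VS at 0.5 µM final for 1 h. Labelled DUBs were NeutrAvidin-enriched, digested with LysC and trypsin, and run by diaPASEF LC-MS/MS. Spectronaut label-free quantities were global-median-normalised, and values are average log2 fragment/vehicle ratios by unpaired t-test on proteins with ≥2 unique peptides.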

ATXN3 = ATXN3 (UniProt P54252)
ATXN3, sequence (P54252 whole entry): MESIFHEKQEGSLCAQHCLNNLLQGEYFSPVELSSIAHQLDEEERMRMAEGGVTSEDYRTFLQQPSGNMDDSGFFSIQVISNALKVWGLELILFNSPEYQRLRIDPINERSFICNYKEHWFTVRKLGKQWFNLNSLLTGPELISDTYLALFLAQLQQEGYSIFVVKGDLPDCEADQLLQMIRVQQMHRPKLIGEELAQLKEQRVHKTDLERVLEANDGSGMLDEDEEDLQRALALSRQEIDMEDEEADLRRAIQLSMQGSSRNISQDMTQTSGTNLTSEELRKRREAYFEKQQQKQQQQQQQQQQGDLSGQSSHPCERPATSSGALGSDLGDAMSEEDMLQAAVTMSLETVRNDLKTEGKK
Outline: as §1

BAP1 = target: T2, BAP1 (UniProt Q92560)
T2 sequence (whole entry): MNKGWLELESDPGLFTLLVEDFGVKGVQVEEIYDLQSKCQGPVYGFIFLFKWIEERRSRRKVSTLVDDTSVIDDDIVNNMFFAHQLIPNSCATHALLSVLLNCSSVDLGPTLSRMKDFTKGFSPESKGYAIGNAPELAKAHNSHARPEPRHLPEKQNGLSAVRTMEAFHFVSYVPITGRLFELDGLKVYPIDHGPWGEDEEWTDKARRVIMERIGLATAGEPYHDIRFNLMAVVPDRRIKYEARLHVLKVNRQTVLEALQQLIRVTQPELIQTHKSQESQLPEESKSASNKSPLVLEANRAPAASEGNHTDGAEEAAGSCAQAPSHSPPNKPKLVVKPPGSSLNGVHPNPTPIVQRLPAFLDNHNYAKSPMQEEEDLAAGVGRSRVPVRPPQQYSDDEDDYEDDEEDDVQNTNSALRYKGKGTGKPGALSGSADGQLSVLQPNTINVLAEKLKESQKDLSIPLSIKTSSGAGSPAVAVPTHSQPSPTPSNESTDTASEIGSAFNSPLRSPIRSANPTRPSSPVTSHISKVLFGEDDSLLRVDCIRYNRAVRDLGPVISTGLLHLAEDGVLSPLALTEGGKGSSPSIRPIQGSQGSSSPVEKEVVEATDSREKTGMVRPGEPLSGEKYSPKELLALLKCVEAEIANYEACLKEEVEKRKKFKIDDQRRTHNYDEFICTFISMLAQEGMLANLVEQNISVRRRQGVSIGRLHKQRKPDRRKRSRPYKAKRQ
Outline: as §1

EIF3F = EIF3F (UniProt O00303)
EIF3F, sequence (O00303 whole entry): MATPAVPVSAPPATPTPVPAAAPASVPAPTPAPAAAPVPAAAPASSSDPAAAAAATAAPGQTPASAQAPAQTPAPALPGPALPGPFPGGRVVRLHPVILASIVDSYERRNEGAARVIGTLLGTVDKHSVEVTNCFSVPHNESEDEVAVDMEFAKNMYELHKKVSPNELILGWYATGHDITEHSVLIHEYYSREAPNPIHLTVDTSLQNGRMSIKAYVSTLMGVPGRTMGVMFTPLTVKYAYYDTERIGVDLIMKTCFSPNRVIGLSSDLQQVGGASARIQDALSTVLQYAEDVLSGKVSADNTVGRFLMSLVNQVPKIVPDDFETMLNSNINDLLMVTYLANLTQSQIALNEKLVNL
Outline: as §1

EIF3H = EIF3H (UniProt O15372)
EIF3H, sequence (O15372 whole entry): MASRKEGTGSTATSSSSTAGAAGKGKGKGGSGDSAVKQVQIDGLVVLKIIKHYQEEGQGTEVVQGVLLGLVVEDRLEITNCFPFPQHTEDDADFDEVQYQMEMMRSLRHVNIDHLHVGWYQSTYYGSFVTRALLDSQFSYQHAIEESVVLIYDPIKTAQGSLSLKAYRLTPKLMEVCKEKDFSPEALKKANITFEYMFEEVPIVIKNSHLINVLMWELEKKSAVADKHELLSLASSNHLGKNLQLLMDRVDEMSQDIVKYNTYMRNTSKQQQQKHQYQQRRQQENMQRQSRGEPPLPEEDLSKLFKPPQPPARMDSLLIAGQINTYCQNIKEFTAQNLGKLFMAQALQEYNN
Outline: as §1

FAM105A = target: T3, FAM105A (UniProt Q9NUU6)
T3 sequence (whole entry): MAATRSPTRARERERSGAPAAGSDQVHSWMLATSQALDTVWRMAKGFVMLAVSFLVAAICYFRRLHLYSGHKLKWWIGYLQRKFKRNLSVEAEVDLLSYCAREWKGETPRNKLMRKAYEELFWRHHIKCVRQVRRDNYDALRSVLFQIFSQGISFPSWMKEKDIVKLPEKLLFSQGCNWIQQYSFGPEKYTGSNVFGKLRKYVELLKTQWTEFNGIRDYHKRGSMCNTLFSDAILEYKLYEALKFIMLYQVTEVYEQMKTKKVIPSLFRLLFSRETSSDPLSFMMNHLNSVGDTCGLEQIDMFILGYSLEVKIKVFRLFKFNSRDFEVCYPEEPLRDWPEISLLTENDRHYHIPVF
Outline: as §1

OTUB1 = OTUB1 (UniProt Q96FW1)
OTUB1, sequence (Q96FW1 whole entry): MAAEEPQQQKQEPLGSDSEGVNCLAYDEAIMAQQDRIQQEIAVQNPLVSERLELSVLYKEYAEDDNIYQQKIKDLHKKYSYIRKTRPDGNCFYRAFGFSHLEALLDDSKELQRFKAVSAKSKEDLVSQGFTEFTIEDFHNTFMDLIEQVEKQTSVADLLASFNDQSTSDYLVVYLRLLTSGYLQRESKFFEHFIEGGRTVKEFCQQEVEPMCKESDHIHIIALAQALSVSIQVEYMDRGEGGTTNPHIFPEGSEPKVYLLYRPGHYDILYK
Outline: as §1

OTUD4 = target: T4, OTUD4 (UniProt Q01804)
T4 sequence (whole entry): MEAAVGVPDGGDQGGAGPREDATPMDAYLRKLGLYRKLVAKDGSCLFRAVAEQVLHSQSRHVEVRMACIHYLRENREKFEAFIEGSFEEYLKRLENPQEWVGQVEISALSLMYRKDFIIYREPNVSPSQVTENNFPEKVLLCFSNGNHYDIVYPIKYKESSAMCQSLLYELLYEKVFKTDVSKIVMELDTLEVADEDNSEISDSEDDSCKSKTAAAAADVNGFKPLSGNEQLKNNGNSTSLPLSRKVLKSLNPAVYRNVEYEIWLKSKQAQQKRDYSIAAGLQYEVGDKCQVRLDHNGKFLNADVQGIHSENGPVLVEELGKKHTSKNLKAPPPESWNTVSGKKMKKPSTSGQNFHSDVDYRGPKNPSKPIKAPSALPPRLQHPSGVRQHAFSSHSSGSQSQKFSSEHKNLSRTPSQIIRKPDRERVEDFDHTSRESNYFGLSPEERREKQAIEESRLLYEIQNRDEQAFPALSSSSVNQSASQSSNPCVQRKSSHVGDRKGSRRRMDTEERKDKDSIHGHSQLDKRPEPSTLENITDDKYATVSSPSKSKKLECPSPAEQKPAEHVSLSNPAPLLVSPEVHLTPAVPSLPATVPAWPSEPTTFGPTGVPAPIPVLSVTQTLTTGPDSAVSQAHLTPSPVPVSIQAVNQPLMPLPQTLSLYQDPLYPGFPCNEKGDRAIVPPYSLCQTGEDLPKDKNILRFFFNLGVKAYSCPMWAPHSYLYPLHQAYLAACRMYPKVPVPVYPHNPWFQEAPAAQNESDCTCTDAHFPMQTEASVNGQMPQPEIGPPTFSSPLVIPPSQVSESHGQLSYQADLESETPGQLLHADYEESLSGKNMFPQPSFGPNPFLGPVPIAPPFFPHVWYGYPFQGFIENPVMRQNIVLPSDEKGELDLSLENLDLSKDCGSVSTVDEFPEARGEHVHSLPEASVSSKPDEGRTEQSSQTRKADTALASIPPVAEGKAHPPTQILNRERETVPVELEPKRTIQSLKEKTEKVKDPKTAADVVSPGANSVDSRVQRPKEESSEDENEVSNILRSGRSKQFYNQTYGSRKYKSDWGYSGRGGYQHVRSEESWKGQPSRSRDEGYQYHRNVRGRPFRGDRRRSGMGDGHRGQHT
Outline: as §1

OTUD5 = target: T5, OTUD5 (UniProt Q96G74)
T5 sequence (whole entry): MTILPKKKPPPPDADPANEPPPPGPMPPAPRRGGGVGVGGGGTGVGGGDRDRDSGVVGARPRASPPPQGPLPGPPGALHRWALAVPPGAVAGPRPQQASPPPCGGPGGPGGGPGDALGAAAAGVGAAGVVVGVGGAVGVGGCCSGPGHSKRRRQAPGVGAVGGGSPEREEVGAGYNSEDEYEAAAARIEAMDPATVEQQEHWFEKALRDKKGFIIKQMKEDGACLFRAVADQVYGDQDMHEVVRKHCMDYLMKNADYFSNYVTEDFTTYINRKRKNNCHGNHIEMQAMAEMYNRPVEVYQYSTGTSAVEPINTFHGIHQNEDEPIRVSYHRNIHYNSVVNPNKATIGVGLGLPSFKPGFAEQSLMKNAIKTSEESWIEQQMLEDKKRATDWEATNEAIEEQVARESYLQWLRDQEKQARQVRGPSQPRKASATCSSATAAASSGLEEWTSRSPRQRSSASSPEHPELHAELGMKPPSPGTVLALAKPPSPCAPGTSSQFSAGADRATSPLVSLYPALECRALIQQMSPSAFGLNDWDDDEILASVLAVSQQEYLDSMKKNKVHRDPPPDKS
Outline: as §1

Measured: log2 ratio of Biotin-Ahx-Ub-VS probe labelling

Cl.O=C(CCl)N1CCC(n2nc3ccccc3n2)CC1
active: ATXN3 -1.1 | BAP1 -2.08
inactive: ALG13 -0.254 | EIF3F -0.315 | EIF3H -0.151 | FAM105A 0.315 | OTUB1 -0.67 | OTUD4 -0.134 | OTUD5 -0.494
